The values below come from publication PMC13541613, “GHT-SELEX demonstrates unexpectedly high intrinsic sequence specificity and complex DNA binding of many human transcription factors”.

Holding throughout (experiment): HT-SELEX; 20 mM HEPES pH 7, 140 mM KCl, 5 mM NaCl, 1 mM K2HPO4, 2 mM MgSO4, 100 uM EGTA, ZnSO4, 0.1% Tween20; room temperature, 1 h; high values mean tight binding
Common to all, as to conditions: protein: ivt; tags: eGFP (N-terminal); dsDNA, one strand shown

Assay [1] has as its target ZNF721 full-length (Homo sapiens, UniProt Q8TF20-2 1-923). The method in brief:
(§1)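 Tagged transcription factor, expressed in HEK293 lysate or cell-free extract as a full-length protein or DNA-binding-domain fragment, was held on beads. It bound a randomized 40-base DNA library during 1 h at room temperature in low-stringency HEPES/KCl buffer with Tween20. Eluted DNA went through successive PCR cycles and Illumina sequencing of ~3 million 60 bp reads per sample. A higher relative k-mer count in the selected reads denotes tighter binding.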

Assay [2] addresses ZNF721 DBD1 (Homo sapiens, UniProt Q8TF20-2 29-461). In outline: as §1
Assay [3] has as its target ZNF721 DBD2 (Homo sapiens, UniProt Q8TF20-2 395-923). In outline:
as §1

Sequence of ZNF721 full-length (Q8TF20 other isoform, or with tags, fused parts or gaps): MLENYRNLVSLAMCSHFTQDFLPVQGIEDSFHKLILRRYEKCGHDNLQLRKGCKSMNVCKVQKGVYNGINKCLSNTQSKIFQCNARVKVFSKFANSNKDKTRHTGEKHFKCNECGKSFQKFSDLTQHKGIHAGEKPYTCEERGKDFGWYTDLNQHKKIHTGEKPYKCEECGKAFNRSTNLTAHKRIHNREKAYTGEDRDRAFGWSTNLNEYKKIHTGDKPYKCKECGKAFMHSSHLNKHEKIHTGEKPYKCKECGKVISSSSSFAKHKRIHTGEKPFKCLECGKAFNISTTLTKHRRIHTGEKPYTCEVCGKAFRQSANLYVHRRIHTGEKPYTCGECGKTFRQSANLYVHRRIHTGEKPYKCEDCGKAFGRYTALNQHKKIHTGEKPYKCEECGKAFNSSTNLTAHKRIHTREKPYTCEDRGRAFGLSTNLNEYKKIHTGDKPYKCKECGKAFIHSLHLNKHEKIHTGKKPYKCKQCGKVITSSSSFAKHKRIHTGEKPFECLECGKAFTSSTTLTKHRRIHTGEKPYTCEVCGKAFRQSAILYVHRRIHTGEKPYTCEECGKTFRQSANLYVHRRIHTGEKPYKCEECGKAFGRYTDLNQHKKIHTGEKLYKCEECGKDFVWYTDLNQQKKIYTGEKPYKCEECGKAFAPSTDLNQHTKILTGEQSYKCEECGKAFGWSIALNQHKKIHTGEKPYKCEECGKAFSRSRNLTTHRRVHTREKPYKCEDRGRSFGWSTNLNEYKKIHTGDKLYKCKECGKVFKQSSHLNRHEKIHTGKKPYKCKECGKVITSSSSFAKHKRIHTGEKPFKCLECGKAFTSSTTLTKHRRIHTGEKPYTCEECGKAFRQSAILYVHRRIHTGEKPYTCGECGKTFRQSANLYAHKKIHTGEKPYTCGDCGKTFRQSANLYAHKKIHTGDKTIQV
Sequence of ZNF721 DBD2 (Q8TF20 383-911): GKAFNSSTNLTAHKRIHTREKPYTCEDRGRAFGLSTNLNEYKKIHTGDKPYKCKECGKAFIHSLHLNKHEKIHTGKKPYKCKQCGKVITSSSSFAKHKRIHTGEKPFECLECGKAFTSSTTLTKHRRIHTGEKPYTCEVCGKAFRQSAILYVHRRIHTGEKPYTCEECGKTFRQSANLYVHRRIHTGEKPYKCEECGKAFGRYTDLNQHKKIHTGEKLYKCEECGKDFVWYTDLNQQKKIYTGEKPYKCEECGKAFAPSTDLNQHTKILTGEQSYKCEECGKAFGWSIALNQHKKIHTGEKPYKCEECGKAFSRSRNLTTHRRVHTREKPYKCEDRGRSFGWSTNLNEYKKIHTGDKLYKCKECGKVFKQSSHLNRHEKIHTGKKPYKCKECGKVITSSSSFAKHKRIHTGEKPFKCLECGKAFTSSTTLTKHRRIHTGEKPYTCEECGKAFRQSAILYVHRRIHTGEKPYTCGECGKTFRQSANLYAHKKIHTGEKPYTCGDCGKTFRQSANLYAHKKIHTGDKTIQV
Sequence of ZNF721 DBD1 (Q8TF20 17-449): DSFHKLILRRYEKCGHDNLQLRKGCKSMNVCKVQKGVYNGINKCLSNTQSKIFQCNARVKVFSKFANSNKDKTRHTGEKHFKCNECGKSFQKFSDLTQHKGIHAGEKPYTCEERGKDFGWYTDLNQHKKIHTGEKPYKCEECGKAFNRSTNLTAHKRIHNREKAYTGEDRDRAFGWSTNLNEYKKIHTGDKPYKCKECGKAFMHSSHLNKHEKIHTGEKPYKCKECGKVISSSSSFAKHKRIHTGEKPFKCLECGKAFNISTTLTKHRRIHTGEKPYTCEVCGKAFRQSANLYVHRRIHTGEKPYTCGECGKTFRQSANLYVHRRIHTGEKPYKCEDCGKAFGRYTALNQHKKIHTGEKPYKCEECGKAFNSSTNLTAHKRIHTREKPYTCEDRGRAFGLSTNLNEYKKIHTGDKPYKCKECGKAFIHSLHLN

Regarding AGCTATACCA, the binding signal in assay [1] was 0.14 relative 10-mer count; in assay [2], 0.0816 relative 10-mer count; in assay [3], 0.003 relative 10-mer count.

In the case of CGCCCACCCA, the results for the binding signal in assay [1], in assay [2] and in assay [3] were 0.147 relative 10-mer count, 0.00449 relative 10-mer count and 0.00216 relative 10-mer count, respectively.

Turning to CCCCCTGCCC, the values for the binding signal in assay [1], in assay [2] and in assay [3] were 0.154 relative 10-mer count, 0.00628 relative 10-mer count and 0.00192 relative 10-mer count, respectively.

Regarding GCCACCCCAC, the binding signal in assay [1] worked out at 0.129 relative 10-mer count; in assay [2] it was 0.00472 relative 10-mer count; in assay [3], 0.00491 relative 10-mer count.

In the case of ACCCCCCTCC, the binding signal in assay [1] came to 0.142 relative 10-mer count; in assay [2], 0.00624 relative 10-mer count; in assay [3], 0.00336 relative 10-mer count.

With CCCGCCCCGC, the binding signal was found to be 0.154 relative 10-mer count in assay [1], 0.00518 relative 10-mer count in assay [2] and 0.00144 relative 10-mer count in assay [3].

Take AAAAAAAAGC: the binding signal in assay [1] amounted to 0.653 relative 10-mer count; in assay [2] it was 0.113 relative 10-mer count; in assay [3] it was 0.125 relative 10-mer count.

CACCGCCCAC: the binding signal in assay [1] stood at 0.123 relative 10-mer count; in assay [2], 0.00482 relative 10-mer count; in assay [3] it was 0.00372 relative 10-mer count.

For AAAGCATACC, the values for the binding signal in assay [1], in assay [2] and in assay [3] were 0.143 relative 10-mer count, 0.0247 relative 10-mer count and 0.0344 relative 10-mer count, respectively.

Consider CCCCCCCCCG, for which the binding signal was found to be 0.112 relative 10-mer count in assay [1], 0.00303 relative 10-mer count in assay [2] and 0.00156 relative 10-mer count in assay [3].

In the case of CCGCACCCCC, the results for the binding signal in assay [1], in assay [2] and in assay [3] were 0.152 relative 10-mer count, 0.00569 relative 10-mer count and 0.00156 relative 10-mer count, respectively.

Take GCCCCCCTCC: the binding signal in assay [1] was found to be 0.128 relative 10-mer count; in assay [2], 0.00527 relative 10-mer count; in assay [3], 0.00264 relative 10-mer count.

CCTACCCCCC: the binding signal was 0.127 relative 10-mer count in assay [1], 0.00555 relative 10-mer count in assay [2] and 0.00707 relative 10-mer count in assay [3].

For CCCACCCCGC, the binding signal was determined as 0.212 relative 10-mer count in assay [1], 0.0094 relative 10-mer count in assay [2] and 0.00336 relative 10-mer count in assay [3].

With GCCCCACCCA, the binding signal in assay [1] is 0.13 relative 10-mer count; in assay [2], 0.00404 relative 10-mer count; in assay [3] it was 0.00515 relative 10-mer count.

Turning to CAACCACCCC, the binding signal was 0.13 relative 10-mer count in assay [1], 0.00486 relative 10-mer count in assay [2] and 0.00252 relative 10-mer count in assay [3].

Turning to ACCCGCCCAC, the results for the binding signal in assay [1], in assay [2] and in assay [3] were 0.115 relative 10-mer count, 0.00413 relative 10-mer count and 0.00288 relative 10-mer count, respectively.

As to ACCCTCCCCA, the figures for the binding signal in assay [1], in assay [2] and in assay [3] were 0.105 relative 10-mer count, 0.00509 relative 10-mer count and 0.00515 relative 10-mer count, respectively.

On to CCCCTCCACC, for which the results for the binding signal in assay [1], in assay [2] and in assay [3] were 0.274 relative 10-mer count, 0.0117 relative 10-mer count and 0.00851 relative 10-mer count, respectively.
